# Test results published in PubChem BioAssay (EPA / NIEHS).
# Activity calls are given as the source filed them. Rule for the calls: active = hit-call score of the fitted dose curve at least 0.9, where 1 is the maximum; inactive = score below 0.9.
# Columns and labels:
# [1] = biological target: Bile acid receptor (Homo sapiens) (UniProt Q96RI1); assay: ATG_IR1_CIS: Attagene CIS-FACTORIAL HepG2 Assay for human Nuclear Receptor Subfamily 1 Group H Member 4 (NR1H4), IR1 submotif (AID 2282946); conditions: IR1 reporter transcription, actives raise or lower the signal
# In short: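 Readout: reporter transcript levels by RT-PCR with fluorescent capillary electrophoresis, from HepG2 cells transiently transfected with multiplexed cis-regulated reporters and dosed 24 h. Gain- or loss-of-signal fitted versus DMSO negative control.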
# [2] = ATG_GRE_CIS: Attagene CIS-FACTORIAL HepG2 Assay for human Glucocorticoid Response Elements (GRE) (AID 2282947); conditions: HepG2 GRE cis-reporter, Attagene multiplex mRNA; actives raise or lower the signal
# In short: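 HepG2, transient cis-reporter transfection, 24 h. Reporter mRNA: RT-PCR then CE, fluorescence. Fit both directions vs DMSO.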
# [3] = ATG_ISRE_CIS: Attagene CIS-FACTORIAL HepG2 Assay for human Interferon Regulatory Factor 1 (IRF1) binding to an Interferon-Stimulated Response Element (ISRE) (AID 2282948); conditions: HepG2 ISRE cis-reporter (Attagene), mRNA transcription readout; actives raise or lower the signal
# In short: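 Multiplexed mRNA reporter readout in human liver HepG2 cells: cis-element-driven reporters transfected, compound added for 24 h, transcripts amplified, fluorescently labelled and sized by capillary electrophoresis; curve fitting bidirectional against DMSO.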
# [4] = ATG_M_32_CIS: Attagene CIS-FACTORIAL HepG2 Assay for M32 Transcription Factor (Internal Marker) (AID 2282949); conditions: HepG2 Attagene cis-factorial M32 reporter, mRNA; actives raise or lower the signal;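 note: background control marker of the multiplexed CIS panel rather than a real target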
# In short: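 Using DMSO as baseline, bidirectional curve fits were applied to reporter mRNA signals. These came from transiently transfected HepG2 cells exposed for 24 h, with RNA analysed by RT-PCR, FAM primer extension, HpaI digestion and CE.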
# [5] = ATG_M_06_CIS: Attagene CIS-FACTORIAL HepG2 Assay for M06 Transcription Factor (Internal Marker) (AID 2282950); conditions: HepG2 Attagene CIS-FACTORIAL M06 internal marker reporter; actives raise or lower the signal
# In short: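 Steps: transfect HepG2 with multiplexed cis-element reporter constructs; dose chemical 24 h; extract RNA with DNase treatment; reverse-transcribe, PCR-amplify, 6-FAM label, HpaI digest; separate fragments by capillary electrophoresis. Activity fitted both directions versus DMSO.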
# [6] = biological target: Hypoxia-inducible factor 1-alpha (Homo sapiens) (UniProt Q16665); assay: ATG_HIF1a_CIS: Attagene CIS-FACTORIAL HepG2 Assay for human Hypoxia Inducible Factor 1 (HIF1A) (AID 2282951); conditions: HepG2 Attagene cis-factorial HIF1a reporter transcription; actives raise or lower the signal
# In short: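 Measures endogenous transcription-factor activity through cis-regulated reporter mRNA in HepG2. Cells dosed 24 h; transcripts quantified by RT-PCR with 6-FAM-labelled products separated by capillary electrophoresis; DMSO serves as negative control.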
# [7] = biological target: Hepatocyte nuclear factor 6 (Homo sapiens) (UniProt Q9UBC0); assay: ATG_HNF6_CIS: Attagene CIS-FACTORIAL HepG2 Assay for human Hepatocyte Nuclear Factor 6 (HNF6) (AID 2282952); conditions: HepG2 Attagene cis-factorial HNF6 reporter transcription; actives raise or lower the signal
# In short: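 First, HepG2 cells were transfected with the multiplexed cis reporter library and dosed with chemical for 24 h. Next, RNA was reverse-transcribed, PCR-amplified and fluorescently labelled. Finally, HpaI-digested fragments were read by capillary electrophoresis.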
# [8] = biological target: Heat shock factor protein 1 (Homo sapiens) (UniProt Q00613); assay: ATG_HSE_CIS: Attagene CIS-FACTORIAL HepG2 Assay for human Heat Shock Transcription Factor 1 (HSE) (AID 2282953); conditions: HepG2 HSE cis-reporter, Attagene RNA transcription; actives raise or lower the signal
# In short: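 Cells were transfected with cis-element-driven reporter constructs, dosed for 24 h, then total RNA was reverse-transcribed and reporter cDNA amplified, FAM-labelled and digested with HpaI. Fragments were resolved by capillary electrophoresis; gain or loss was fitted against DMSO.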
# [9] = ATG_MRE_CIS: Attagene CIS-FACTORIAL HepG2 Assay for human Metal Responsive Element (MRE) (AID 2282954); conditions: HepG2 MRE cis-reporter transcription, Attagene multiplex; actives raise or lower the signal
# In short: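 Readout: capillary electrophoresis of 6-FAM-labelled, HpaI-digested RT-PCR reporter products. System: HepG2 cells carrying transient multiplexed cis reporters, dosed 24 h. Analysis: bidirectional fit, DMSO baseline.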
# [10] = biological target: Paired box protein Pax-6 (Homo sapiens) (UniProt P26367); assay: ATG_Pax6_CIS: Attagene CIS-FACTORIAL HepG2 Assay for human Paired Box 6 (PAX6) (AID 2282956); conditions: HepG2 CIS-FACTORIAL PAX6 reporter transcription, RNA readout; actives raise or lower the signal
# In short: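 Fluorescent RT-PCR products separated by capillary electrophoresis report PAX6-linked promoter mRNA in HepG2 cells 24 h post-dose. Curves fitted bidirectionally, DMSO as negative control.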
# [11] = ATG_PXRE_CIS: Attagene CIS-FACTORIAL HepG2 Assay for human Pregnane X Receptor Element (PXRE) (AID 2282957); conditions: HepG2 Attagene CIS-FACTORIAL PXRE reporter, mRNA; actives raise or lower the signal
# In short: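 After a 24 h chemical incubation, total RNA from transfected HepG2 cells was reverse-transcribed and reporter cDNA amplified, FAM-labeled, HpaI-digested and sized by capillary electrophoresis. DMSO served as baseline for bidirectional curve fitting.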
# [12] = ATG_PPRE_CIS: Attagene CIS-FACTORIAL HepG2 Assay for human Peroxisome Proliferator-activated Response Element (PPRE) (AID 2282958); conditions: HepG2 PPRE cis-element reporter, Attagene transcription factor profiling; actives raise or lower the signal
# In short: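 Cells are first transfected transiently with the multiplexed reporter library, then dosed for 24 h. Total RNA is reverse-transcribed, amplified, fluorescently end-labeled and HpaI-cut before capillary electrophoresis; activity is fitted bidirectionally against DMSO controls.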
# [13] = ATG_RORE_CIS: Attagene CIS-FACTORIAL HepG2 Assay for human RAR-related Orphan Receptor Element (RORE) (AID 2282959); conditions: HepG2 Attagene cis-factorial RORE reporter, mRNA; actives raise or lower the signal
# In short: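 Cells were HepG2 carrying transfected cis-regulated reporter constructs, dosed for 24 hours. Total RNA was reverse-transcribed and reporter cDNA amplified, fluorescently labeled and sized by capillary electrophoresis. Activity was fitted bidirectionally relative to DMSO.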
# [14] = ATG_Sox_CIS: Attagene CIS-FACTORIAL HepG2 Assay for human SRY-box transcription factor (SOX) (AID 2282960); conditions: HepG2 Attagene cis-factorial SOX reporter, mRNA; actives raise or lower the signal
# In short: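 Transient MRTU transfection of HepG2; 24 h compound incubation; TriZol RNA, oligo(dT) RT, PCR, 6-FAM primer extension, HpaI cut, CE. Bidirectional fit, DMSO = baseline.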
# [15] = ATG_SREBP_CIS: Attagene CIS-FACTORIAL HepG2 Assay for human Sterol Regulatory Element Binding (SREBP) (AID 2282962); conditions: HepG2 Attagene cis-factorial SREBP reporter, mRNA; actives raise or lower the signal
# In short: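 Endogenous factor activity is measured in HepG2 through multiplexed reporter units under cis-element control. Following a 24 h incubation, reporter transcripts are reverse-transcribed, PCR-amplified and sized by capillary electrophoresis; activity is fitted in both directions relative to DMSO.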
# [16] = biological target: Signal transducer and activator of transcription 3 (Homo sapiens) (UniProt P40763); assay: ATG_STAT3_CIS: Attagene CIS-FACTORIAL HepG2 Assay for human Signal Transducer and Activator of Transcription 3 (STAT3) (AID 2282963); conditions: HepG2, Attagene cis-factorial STAT3 reporter transcription; actives raise or lower the signal
# In short: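 Uses human liver HepG2 transiently carrying cis-regulated reporter transcription units. Following 24 h dosing, reporter mRNA induction was detected by RT-PCR and capillary electrophoresis, analysed bidirectionally versus DMSO.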
# [17] = ATG_TA_CIS: Attagene CIS-FACTORIAL HepG2 Assay for human TA Basal Promoter (AID 2282964); conditions: HepG2 Attagene CIS-factorial TA basal promoter reporter; actives raise or lower the signal
# In short: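 Steps: transfect HepG2 with MRTUs; dose 24 h; isolate RNA, DNase-treat, reverse-transcribe; PCR and FAM-label reporter cDNA; digest with HpaI 2h at 37 C; run capillary electrophoresis. Activity fitted both directions against DMSO.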
# [18] = ATG_TCF_b_cat_CIS: Attagene CIS-FACTORIAL HepG2 Assay for human T-Cell-Factor with beta-catenin (TCF/b-cat) (AID 2282965); conditions: HepG2 TCF/beta-catenin cis-reporter transcription, actives raise or lower the signal
# In short: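 Using capillary electrophoresis as the read-out, labelled reporter cDNA fragments from transiently transfected HepG2 were sized and quantified. Exposure lasted 24 hours; activity in either direction was referenced to DMSO.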
# [19] = ATG_PBREM_CIS: Attagene CIS-FACTORIAL HepG2 Assay for human Phenobarbital-responsive Enhancer Module (PBREM) (AID 2282955); conditions: HepG2 PBREM cis-reporter, Attagene multiplexed transcription; actives raise or lower the signal
# In short: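 Fluorescence of labelled reporter cDNA fragments, resolved by capillary electrophoresis, gives mRNA induction in transfected HepG2 cells treated for 24 h; DMSO serves as negative control and baseline.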
# [20] = biological target: Transcription factor Sp1 (Homo sapiens) (UniProt P08047); assay: ATG_Sp1_CIS: Attagene CIS-FACTORIAL HepG2 Assay for human Specificity Protein 1 (Sp1) (AID 2282961); conditions: HepG2 Sp1 cis-reporter transcription, actives raise or lower the signal
# In short: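 Endogenous Sp1 activity was gauged in human liver HepG2 cells bearing transfected reporter units under a cis-regulating promoter. After 24 h dosing, reporter mRNA was quantified by RT-PCR with capillary electrophoresis, and activity fitted bidirectionally versus DMSO.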
# Chain of Bile acid receptor (Homo sapiens) (Q96RI1 whole entry, looked up): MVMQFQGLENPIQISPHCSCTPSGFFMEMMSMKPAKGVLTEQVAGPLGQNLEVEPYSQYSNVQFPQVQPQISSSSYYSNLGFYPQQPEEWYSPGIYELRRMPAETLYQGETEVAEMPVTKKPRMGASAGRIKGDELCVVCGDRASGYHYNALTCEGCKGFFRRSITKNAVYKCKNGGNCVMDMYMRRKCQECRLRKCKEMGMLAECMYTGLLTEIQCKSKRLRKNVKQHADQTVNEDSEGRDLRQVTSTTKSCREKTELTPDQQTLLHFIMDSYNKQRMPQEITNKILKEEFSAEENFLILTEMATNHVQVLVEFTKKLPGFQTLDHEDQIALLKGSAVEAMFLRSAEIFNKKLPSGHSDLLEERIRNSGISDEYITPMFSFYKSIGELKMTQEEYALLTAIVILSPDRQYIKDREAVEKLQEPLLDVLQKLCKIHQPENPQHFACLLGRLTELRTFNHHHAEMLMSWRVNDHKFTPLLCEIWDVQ
# Chain of Hepatocyte nuclear factor 6 (Homo sapiens) (Q9UBC0 whole entry, looked up, the tested form may be a part): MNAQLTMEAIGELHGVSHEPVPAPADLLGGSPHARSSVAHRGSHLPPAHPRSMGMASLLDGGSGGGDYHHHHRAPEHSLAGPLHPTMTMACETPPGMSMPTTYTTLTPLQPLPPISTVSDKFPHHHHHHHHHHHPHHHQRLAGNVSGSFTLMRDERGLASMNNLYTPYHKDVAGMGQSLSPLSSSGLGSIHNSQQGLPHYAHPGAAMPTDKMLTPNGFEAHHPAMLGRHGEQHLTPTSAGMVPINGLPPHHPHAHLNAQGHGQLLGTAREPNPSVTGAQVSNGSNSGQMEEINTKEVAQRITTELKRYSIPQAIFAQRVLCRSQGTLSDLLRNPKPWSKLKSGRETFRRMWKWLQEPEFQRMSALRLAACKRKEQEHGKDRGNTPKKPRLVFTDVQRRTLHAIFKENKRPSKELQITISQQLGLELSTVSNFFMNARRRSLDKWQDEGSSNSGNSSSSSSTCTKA
# Chain of Heat shock factor protein 1 (Homo sapiens) (Q00613 whole entry, looked up, the tested form may be a part): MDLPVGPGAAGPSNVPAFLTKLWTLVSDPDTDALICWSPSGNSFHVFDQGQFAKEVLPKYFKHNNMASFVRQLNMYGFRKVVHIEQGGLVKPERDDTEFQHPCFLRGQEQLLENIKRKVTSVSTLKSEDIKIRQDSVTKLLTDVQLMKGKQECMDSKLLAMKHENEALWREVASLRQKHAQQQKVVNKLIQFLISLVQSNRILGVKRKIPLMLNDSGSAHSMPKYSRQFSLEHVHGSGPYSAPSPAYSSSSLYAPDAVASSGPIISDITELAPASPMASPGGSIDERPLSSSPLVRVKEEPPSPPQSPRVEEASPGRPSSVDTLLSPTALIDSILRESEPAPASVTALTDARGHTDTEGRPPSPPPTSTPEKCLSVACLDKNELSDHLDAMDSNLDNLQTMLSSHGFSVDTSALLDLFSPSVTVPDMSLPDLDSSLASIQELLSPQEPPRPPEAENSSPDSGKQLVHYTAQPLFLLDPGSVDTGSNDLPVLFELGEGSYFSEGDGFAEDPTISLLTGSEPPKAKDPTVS
# Chain of Hypoxia-inducible factor 1-alpha (Homo sapiens) (Q16665 whole entry, looked up): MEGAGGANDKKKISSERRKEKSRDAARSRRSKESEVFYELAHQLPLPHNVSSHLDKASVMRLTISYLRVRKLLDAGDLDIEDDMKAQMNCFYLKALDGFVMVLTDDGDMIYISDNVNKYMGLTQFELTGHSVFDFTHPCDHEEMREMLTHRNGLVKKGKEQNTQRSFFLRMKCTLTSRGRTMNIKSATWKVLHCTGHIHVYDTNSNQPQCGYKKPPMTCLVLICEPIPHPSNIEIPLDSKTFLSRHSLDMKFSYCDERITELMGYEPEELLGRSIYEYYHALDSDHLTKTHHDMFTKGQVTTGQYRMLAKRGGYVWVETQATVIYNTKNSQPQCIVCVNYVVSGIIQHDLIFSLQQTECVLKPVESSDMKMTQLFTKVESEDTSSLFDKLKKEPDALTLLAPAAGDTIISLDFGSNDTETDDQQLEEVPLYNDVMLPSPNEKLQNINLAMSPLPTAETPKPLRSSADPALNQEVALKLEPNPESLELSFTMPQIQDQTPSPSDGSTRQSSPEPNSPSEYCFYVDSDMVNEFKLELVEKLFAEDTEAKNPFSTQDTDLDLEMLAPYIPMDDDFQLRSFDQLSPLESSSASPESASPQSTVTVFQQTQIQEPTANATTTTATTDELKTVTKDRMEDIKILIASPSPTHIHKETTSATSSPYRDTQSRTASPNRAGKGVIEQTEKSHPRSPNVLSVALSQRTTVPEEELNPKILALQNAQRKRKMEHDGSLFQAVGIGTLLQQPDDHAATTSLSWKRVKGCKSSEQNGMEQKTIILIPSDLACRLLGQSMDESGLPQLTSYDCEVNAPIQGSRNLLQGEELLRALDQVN
# Chain of Transcription factor Sp1 (Homo sapiens) (P08047 whole entry, looked up): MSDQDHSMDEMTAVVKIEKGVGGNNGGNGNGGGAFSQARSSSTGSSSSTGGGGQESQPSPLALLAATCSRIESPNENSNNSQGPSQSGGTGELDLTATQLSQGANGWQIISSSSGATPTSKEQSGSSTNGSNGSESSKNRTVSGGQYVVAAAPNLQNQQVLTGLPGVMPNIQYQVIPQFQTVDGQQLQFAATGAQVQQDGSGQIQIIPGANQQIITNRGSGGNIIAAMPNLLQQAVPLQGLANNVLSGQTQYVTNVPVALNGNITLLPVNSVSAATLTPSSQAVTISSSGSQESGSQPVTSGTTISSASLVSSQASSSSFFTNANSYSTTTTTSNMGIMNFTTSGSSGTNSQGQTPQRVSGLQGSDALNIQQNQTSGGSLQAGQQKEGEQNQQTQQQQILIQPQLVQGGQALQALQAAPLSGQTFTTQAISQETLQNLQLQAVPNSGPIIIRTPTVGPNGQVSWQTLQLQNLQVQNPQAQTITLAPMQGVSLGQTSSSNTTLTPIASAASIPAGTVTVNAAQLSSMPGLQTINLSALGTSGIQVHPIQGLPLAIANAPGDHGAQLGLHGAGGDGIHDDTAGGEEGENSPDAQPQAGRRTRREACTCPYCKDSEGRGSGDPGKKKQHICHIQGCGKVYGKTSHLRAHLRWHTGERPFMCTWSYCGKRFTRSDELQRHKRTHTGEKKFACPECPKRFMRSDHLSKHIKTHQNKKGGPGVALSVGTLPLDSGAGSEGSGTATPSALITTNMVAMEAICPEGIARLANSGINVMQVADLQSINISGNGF
# Chain of Signal transducer and activator of transcription 3 (Homo sapiens) (P40763 whole entry, looked up): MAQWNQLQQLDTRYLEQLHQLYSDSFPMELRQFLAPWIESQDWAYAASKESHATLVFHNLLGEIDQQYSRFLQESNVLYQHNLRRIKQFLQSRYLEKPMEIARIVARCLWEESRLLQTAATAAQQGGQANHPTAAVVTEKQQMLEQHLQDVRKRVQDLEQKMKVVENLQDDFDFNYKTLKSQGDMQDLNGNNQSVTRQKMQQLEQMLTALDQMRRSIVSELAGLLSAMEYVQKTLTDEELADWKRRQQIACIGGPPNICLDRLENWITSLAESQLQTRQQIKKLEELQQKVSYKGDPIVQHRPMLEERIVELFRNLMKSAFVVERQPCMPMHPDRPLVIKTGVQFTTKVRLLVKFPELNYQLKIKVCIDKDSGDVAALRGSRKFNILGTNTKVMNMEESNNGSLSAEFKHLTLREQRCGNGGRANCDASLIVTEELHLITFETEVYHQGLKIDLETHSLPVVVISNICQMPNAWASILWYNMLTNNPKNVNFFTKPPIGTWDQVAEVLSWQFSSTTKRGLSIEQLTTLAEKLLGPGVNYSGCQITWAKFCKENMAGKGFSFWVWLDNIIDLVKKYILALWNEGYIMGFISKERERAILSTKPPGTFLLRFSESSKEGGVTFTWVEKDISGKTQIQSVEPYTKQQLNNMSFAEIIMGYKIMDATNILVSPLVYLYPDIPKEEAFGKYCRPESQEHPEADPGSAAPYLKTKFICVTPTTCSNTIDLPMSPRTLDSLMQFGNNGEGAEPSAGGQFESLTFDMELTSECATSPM
# Chain of Paired box protein Pax-6 (Homo sapiens) (P26367 whole entry, looked up): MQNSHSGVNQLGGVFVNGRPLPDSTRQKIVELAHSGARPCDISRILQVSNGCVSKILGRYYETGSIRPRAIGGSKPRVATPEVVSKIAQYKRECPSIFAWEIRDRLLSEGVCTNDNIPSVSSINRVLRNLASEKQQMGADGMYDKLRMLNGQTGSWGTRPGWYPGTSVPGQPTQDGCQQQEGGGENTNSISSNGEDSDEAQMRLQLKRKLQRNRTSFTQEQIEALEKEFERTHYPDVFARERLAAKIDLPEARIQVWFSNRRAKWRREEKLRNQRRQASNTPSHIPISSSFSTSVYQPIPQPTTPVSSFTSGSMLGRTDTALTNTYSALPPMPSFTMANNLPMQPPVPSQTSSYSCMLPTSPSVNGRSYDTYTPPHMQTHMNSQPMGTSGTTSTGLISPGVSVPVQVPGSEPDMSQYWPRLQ
structure (smiles),measurement,setting,value
CN(C)CCCN(C)CCCN(C)C,outcome,[1],inactive
same,outcome,[2],inactive
same,outcome,[3],inactive
same,outcome,[4],inactive
same,outcome,[5],inactive
same,outcome,[6],inactive
same,outcome,[7],inactive
same,outcome,[8],inactive
same,outcome,[9],inactive
same,outcome,[10],inactive
same,AC50,[11],25.6 µM (active)
same,outcome,[12],inactive
same,outcome,[13],inactive
same,outcome,[14],inactive
same,outcome,[15],inactive
same,outcome,[16],inactive
same,outcome,[17],inactive
same,outcome,[18],inactive
O=C(N[C@@H](c1ccccc1)[C@@H]1CCCCN1)c1cccc(C(F)(F)F)c1Cl,outcome,[1],inactive
same,outcome,[2],inactive
same,outcome,[3],inactive
same,outcome,[4],inactive
same,outcome,[5],inactive
same,AC50,[6],16.6 µM (active)
same,AC50,[7],62.1 µM (active)
same,AC50,[8],52.4 µM (active)
same,AC50,[9],38 µM (active)
same,outcome,[19],inactive
same,AC50,[10],33 µM (active)
same,AC50,[11],8.23 µM (active)
same,outcome,[12],inactive
same,outcome,[13],inactive
same,AC50,[14],33 µM (active)
same,AC50,[20],42.7 µM (active)
same,AC50,[15],8.09 µM (active)
same,outcome,[17],inactive
same,AC50,[18],16.6 µM (active)
O=C1c2c(O)cccc2Cc2cccc(O)c21,outcome,[1],inactive
same,outcome,[2],inactive
same,outcome,[3],inactive
same,outcome,[4],inactive
same,outcome,[5],inactive
same,AC50,[6],26.6 µM (active)
same,outcome,[7],inactive
same,outcome,[8],inactive
same,outcome,[19],inactive
same,outcome,[10],inactive
same,outcome,[11],inactive
same,outcome,[12],inactive
same,outcome,[13],inactive
same,outcome,[14],inactive
same,outcome,[20],inactive
same,outcome,[15],inactive
same,outcome,[16],inactive
same,outcome,[17],inactive
same,outcome,[18],inactive
CC(=O)S[C@H](C(=O)N[C@H]1Cc2ccccc2[C@H]2CCC[C@@H](C(=O)O)N2C1=O)C(C)C,outcome,[1],inactive
same,outcome,[2],inactive
same,outcome,[3],inactive
same,outcome,[4],inactive
same,outcome,[5],inactive
same,outcome,[6],inactive
same,outcome,[7],inactive
same,outcome,[8],inactive
same,outcome,[19],inactive
same,outcome,[10],inactive
same,AC50,[11],40.9 µM (active)
same,outcome,[13],inactive
same,outcome,[20],inactive
same,outcome,[15],inactive
same,outcome,[17],inactive
same,outcome,[18],inactive
Cc1cc(Cc2ccc(N)c(C)c2)ccc1N,outcome,[1],inactive
same,outcome,[2],inactive
same,outcome,[3],inactive
same,outcome,[4],inactive
same,outcome,[5],inactive
same,outcome,[6],inactive
same,outcome,[7],inactive
same,outcome,[8],inactive
same,outcome,[19],inactive
same,outcome,[10],inactive
same,outcome,[11],inactive
same,outcome,[13],inactive
same,outcome,[20],inactive
same,AC50,[15],12.9 µM (active)
same,outcome,[17],inactive
same,outcome,[18],inactive
CCCCC(CC)COC(=O)CCCCCCCC(=O)OCC(CC)CCCC (stereo not given),outcome,[1],inactive
same,outcome,[2],inactive
same,outcome,[3],inactive
same,outcome,[4],inactive
same,outcome,[5],inactive
same,AC50,[6],61.9 µM (active)
same,outcome,[7],inactive
same,outcome,[8],inactive
same,outcome,[19],inactive
same,outcome,[10],inactive
same,outcome,[11],inactive
same,outcome,[14],inactive
same,outcome,[20],inactive
same,outcome,[15],inactive
same,outcome,[16],inactive
same,outcome,[17],inactive
same,outcome,[18],inactive
CC(C)c1cccc(C(C)C)c1NC(=O)NS(=O)(=O)c1cc(C(C)(C)O)co1,outcome,[1],inactive
same,outcome,[2],inactive
same,outcome,[3],inactive
same,outcome,[4],inactive
same,outcome,[5],inactive
same,outcome,[6],inactive
same,outcome,[7],inactive
same,outcome,[8],inactive
same,outcome,[9],inactive
same,outcome,[10],inactive
same,AC50,[11],16.7 µM (active)
same,outcome,[13],inactive
same,outcome,[14],inactive
same,outcome,[15],inactive
same,outcome,[16],inactive
same,outcome,[17],inactive
same,outcome,[18],inactive
COC(=O)CCCC(=O)OC,outcome,[1],inactive
same,outcome,[2],inactive
same,outcome,[3],inactive
same,outcome,[4],inactive
same,outcome,[5],inactive
same,outcome,[6],inactive
same,outcome,[7],inactive
same,outcome,[8],inactive
same,outcome,[9],inactive
same,outcome,[19],inactive
same,outcome,[10],inactive
same,outcome,[11],inactive
same,outcome,[13],inactive
same,outcome,[14],inactive
same,outcome,[20],inactive
same,outcome,[15],inactive
same,outcome,[17],inactive
same,outcome,[18],inactive
